High-throughput results (PubChem)
CHX counter: counter-screen hit for Shiga toxin inhibitors, cycloheximide. hit rate 12% among 300,000. AID 2314. max response, %. cell reporter, cycloheximide protein synthesis inhibition counterscreen; in the data active = max response mostly above about 13%, no sharp cut-off; inactive = mostly below about 14%; also: read at 38.3 µM for the half of the compounds with a filed dose
LmPK inh: blocks Leishmania mexicana pyruvate kinase activity | Q27686 | purified LmPK, Kinase-Glo ATP luminescence, 1 h | Potency, µM (titrated, usually from 57.5 µM), actives largely listed as inhibitors | hit rate 0.37% among 290,000 | AID 1721
Target sequence (Q27686 whole entry, looked up): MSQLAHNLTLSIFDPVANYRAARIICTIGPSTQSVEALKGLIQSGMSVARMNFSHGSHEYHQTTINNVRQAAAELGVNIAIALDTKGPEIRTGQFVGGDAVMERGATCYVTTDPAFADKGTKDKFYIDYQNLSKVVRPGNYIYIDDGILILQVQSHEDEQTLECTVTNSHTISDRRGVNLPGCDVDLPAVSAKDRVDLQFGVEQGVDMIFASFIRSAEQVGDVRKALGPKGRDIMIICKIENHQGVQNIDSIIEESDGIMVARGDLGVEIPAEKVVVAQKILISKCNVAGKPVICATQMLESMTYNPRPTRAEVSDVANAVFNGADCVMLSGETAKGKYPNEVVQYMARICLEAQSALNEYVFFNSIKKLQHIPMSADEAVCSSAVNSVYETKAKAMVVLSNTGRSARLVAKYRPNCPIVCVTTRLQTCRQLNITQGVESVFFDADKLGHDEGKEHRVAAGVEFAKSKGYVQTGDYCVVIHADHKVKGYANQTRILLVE
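Purified LmPK (0.1 nM) with 0.5 mM PEP and 0.1 mM ADP in imidazole buffer pH 7.2 with MgCl2/KCl, 1 h at room temperature. ATP formed was read by luciferase luminescence and normalized to no-enzyme and uninhibited controls.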
Shiga inhibitor: blocks Shiga toxin action in Vero cells; Vero cells, Shiga toxin protein synthesis inhibition reporter; inhibition, % at 38.7 µM; hit rate 9.2% among 290,000; in the data active = inhibition mostly above about 28%, no sharp cut-off; inactive = mostly below about 43%
Giardia FBPA inh: inhibitors of Giardia lamblia fructose-1,6-bisphosphate aldolase. hit rate 0.71% among 290,000. A8B2U2. Potency, µM (titrated, usually from 59.6 µM), most hits filed as inhibitors. purified Giardia FBPA; also: nearly all actives have a fitted effect of over 55% in size
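40 nM FBPA preincubated 10 min at RT with compound (up to 57.5 uM final), then substrate plus GAPDH/TPI/NAD/arsenate coupling and diaphorase/resazurin added. Fluorescence read after 20 min at RT, 525/598 nm.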
NS1 function inh: blocks influenza NS1 protein function; hit rate 0.4% among 270,000; Potency, µM (top dose mostly 46.1 µM); AID 2326; calls by dose curve; also: actives are rising curves; nearly all actives have a fitted effect of over 50% in size
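In this qHTS, NS1 from influenza A is expressed in budding yeast, where it slows growth. Cells are switched from glucose to 2% galactose medium (pH 6.0, -URA), treated with compound, and growth recovery is read at OD600.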
Large screens that a line does not name were inactive. This is a sample that favours compounds with a hit; in the whole collection about 14% have one here. Unless noted, calls follow the shape of the dose curve; as a rule, active = well fitted curve in the direction sought with a large enough effect; inconclusive = small, poorly fitted or top-dose-only effect, or another doubt; inactive = no such curve, though single readings can be large; an effect the other way counts as inactive or inconclusive.

CC1CCCC(C)N1C(=O)CSc1nc2ccccc2s1 (stereo not given)	CHX counter 35, Shiga inhibitor 126
CSc1ccccc1OCc1cc(C(=O)NCCCn2nc(C)cc2C)no1	none
Cc1ccc(S(=O)(=O)N2CCOC2CNC(=O)C(=O)NCCN(C)C)cc1 (stereo not given)	none (no result: Giardia FBPA inh)
CNC(=S)N/N=C/c1ccc(-c2cccc(C(=O)O)c2)o1	CHX counter 61, LmPK inh inconclusive, Shiga inhibitor 112, Giardia FBPA inh inconclusive
CCOc1ccc(Oc2cc(N)cc([N+](=O)[O-])c2)cc1	Shiga inhibitor 53 (no result: NS1 function inh)
Cc1noc(C)c1-c1ccc2ncnc(NCc3cccs3)c2c1	none (no result: CHX counter, LmPK inh, Shiga inhibitor, NS1 function inh)
COc1ccc(C(=O)CC(=O)C(=O)Nc2cccc(C(C)=O)c2)cc1	CHX counter 17.2
O=c1c(Cl)c(NS(=O)(=O)c2ccccc2)cnn1-c1ccccc1	none
CCN(c1ccc(OC)cc1)S(=O)(=O)c1nnc(NC(=O)c2ccc(C)cc2)s1	none (no result: Giardia FBPA inh)
Fc1cnc(N2CCOCC2)nc1N1CCc2ccccc21	Shiga inhibitor active
Cc1ccc(-c2nc(NC(=O)CSc3ccc4ccccc4n3)ns2)cc1	none
Cc1ccc(C(=O)Nc2cccc(-c3cnc4ccccc4n3)c2)cc1	none
C=C(COC)C1=CCC(C(=O)OC)(C(=O)OC)[C@@H](C[N+](=O)[O-])c2ccccc21	none (no result: CHX counter, LmPK inh, Shiga inhibitor, NS1 function inh)
CCN(CC)c1ccc2cc(C=O)c(=O)oc2c1	CHX counter 24
CC(Oc1ccc(Cl)cc1)C(=O)Nc1ccc(S(=O)(=O)Nc2nccs2)cc1 (stereo not given)	none
CC(=O)n1c2c(c3ccccc31)OC(N)=C(C#N)C2c1ccc(C(C)C)cc1 (stereo not given)	CHX counter 46, Shiga inhibitor 83, Giardia FBPA inh inconclusive
O=c1cc(Nc2ccc3c(c2)OCCO3)[nH]c(=O)n1Cc1ccc(F)cc1	CHX counter 29, Shiga inhibitor 49
CC(C)CN1C(=O)/C(=C(/C#N)C(=O)NC2CCCCC2)c2ccccc21	none (no result: NS1 function inh)
Cc1nc(C)c(-c2ccc(SCc3cccc(F)c3)nn2)s1	CHX counter 21
CSc1ccc(C(=O)C2CCCN(C(=O)CCCn3cncn3)C2)cc1 (stereo not given)	CHX counter 10.9, NS1 function inh inconclusive
Cc1ccccc1NC(=O)c1cc2ccccn2n1	CHX counter 52.2, LmPK inh 12.6µM, Shiga inhibitor 67.0
O=c1cc(-c2ccccc2Cl)oc2ccc([N+](=O)[O-])c(O)c12	none
N#Cc1ccc(CN2CC3(CCN(C(=O)c4cc(C(F)(F)F)cc(C(F)(F)F)c4)CC3)C2)cc1	none (no result: CHX counter, LmPK inh, Shiga inhibitor, NS1 function inh)
Cc1cc(OCC(=O)N(C(C)C)C(C)C)ccc1Cl	none (no result: NS1 function inh)
O=C(NNC(=S)Nc1ccccc1C(F)(F)F)c1cccnc1	CHX counter 10
Cc1ccc(/C=N/N2CCN(Cc3ccccc3)CC2)cc1	CHX counter 17 (no result: NS1 function inh)
CCC(=O)Nc1nnc(/C=C/c2ccccc2)s1	CHX counter 44, Shiga inhibitor 49
COc1ccc(NC2=NC(C)(CO)CS2)cc1 (stereo not given)	CHX counter 14.4
CC(=O)NC(NC(=S)Nc1ccccc1Br)C(Cl)(Cl)Cl (stereo not given)	none (no result: NS1 function inh)
Cc1nc2scc(C)n2c(=O)c1S(=O)(=O)NCc1ccc(F)cc1	none (no result: Giardia FBPA inh)
Cc1ccc2nc(NC(=O)CN3CCOCC3)sc2c1	CHX counter 33, Shiga inhibitor 64
CCNc1ncc2nc(-c3ccc(Cl)cc3)c(=O)n(-c3ccccc3)c2n1	none (no result: CHX counter, LmPK inh, Shiga inhibitor, NS1 function inh)
COc1cccc(N2C(=O)CC(NNC(=O)c3cccs3)C2=O)c1 (stereo not given)	CHX counter 19, Shiga inhibitor 43
COc1ccc(CNc2ncnc3ccc(-c4ccc5c(c4)OCO5)cc23)c(OC)c1	none (no result: CHX counter, LmPK inh, Shiga inhibitor, NS1 function inh)
O=C(c1cccc(Cl)c1)N1CCCc2ccccc21	none (no result: Shiga inhibitor)
CCCN1CCN(CC(=O)Nc2nc3ccccc3s2)CC1	Giardia FBPA inh inconclusive
Cc1ccsc1/C=N\NC(=O)c1n[nH]c2c1CCC2	CHX counter 11, LmPK inh 10µM
Cc1cc(C(=O)CSc2nnc(-c3ccc(Cl)cc3)n2C)c(C)n1CC1CCCO1 (stereo not given)	none (no result: Giardia FBPA inh)
O=C(Nc1ccc(Cl)cc1F)c1ccccc1Br	CHX counter 63, Shiga inhibitor 130
CN1/C(=C/C(=O)C2CCC2)Sc2ccccc21	CHX counter 57, Shiga inhibitor 139
CN(C)S(=O)(=O)c1ccc(NC(=O)C2COc3ccccc3O2)cc1 (stereo not given)	CHX counter 11
CC[n+]1c(/C=C/C=C/c2ccc(N(C)C)cc2)sc2ccccc21	LmPK inh 16µM
CC1CCc2nc(NC(=O)Nc3ccc4c(c3)OCO4)sc2C1 (stereo not given)	CHX counter 44.7, Shiga inhibitor 91.1
CC(=O)c1ccc(-c2nnc(CCC(=O)N3CCCC(C(=O)CC(C)C)C3)o2)s1 (stereo not given)	CHX counter 34, Shiga inhibitor 80
Cn1ccsc1=NC(=O)c1ccc(CS(C)(=O)=O)cc1	Shiga inhibitor 39
Nc1ccc(C(=O)Nc2ccco2)cc1	Shiga inhibitor 33
CCCOc1ccc(Br)cc1-c1cc(-c2ccc(Cl)cc2)[nH]c1-c1ccncc1	none (no result: CHX counter, LmPK inh, Shiga inhibitor, NS1 function inh)
CSc1ccc(/C=N/N2CCN(Cc3ccc(Cl)cc3)CC2)cc1	none
Cc1sc(NC(=O)C2CSC3(C)CCC(=O)N23)nc1-c1ccc(F)cc1 (stereo not given)	none
CN(C)c1ccc(NC(=O)c2ccc([N+](=O)[O-])cc2Cl)cc1	CHX counter 46, Shiga inhibitor 75
CN1CCCNc2nc3ccccc3nc21	CHX counter 35, Shiga inhibitor 84
O=C(Nc1cc2c(cc1Br)OCCCO2)c1ccccc1	CHX counter 78.3, Shiga inhibitor 123.2
Cc1ccccc1OCCn1cc(C=O)c2ccccc21	NS1 function inh inconclusive
COc1ccc(OC)c(C2=NO[C@@](CC(=O)O)(C(=O)Nc3ccc4c(c3)OCCO4)C2)c1	CHX counter 65, Shiga inhibitor 77
Cc1cccc(NC(=O)CSc2nnc(CNC(=O)c3ccco3)o2)c1	none (no result: Giardia FBPA inh)
COc1ccc(/C=C/c2nnc(NC(=O)COc3ccccc3)s2)cc1	none
CCOc1cc(C2C(C(=O)c3ccccc3)=C(C(=O)OC)Nc3nnnn32)ccc1O (stereo not given)	CHX counter 22.8
CC(=O)c1cc2c(=O)c3cc(C)ccc3oc2nc1C	CHX counter 30, LmPK inh 14µM, Shiga inhibitor 121
CCOc1ccc(C(=O)NCC(=O)N2CCC3CCCCC3C2)cc1OCC (stereo not given)	none
CCOC(=O)c1ccc(OS(=O)(=O)c2ccccc2)c(OC)c1	CHX counter 49.9, Shiga inhibitor active
CC(C)C[C@@H](CC(=O)N[C@@H](CCC(=O)O)CC(=O)O)NC(=O)[C@@H]1CCCC[C@H]1NC(=O)C[C@H](CCCN)NC(=O)C[C@H](CO)NC(=O)[C@@H]1CCCC[C@H]1N	none (no result: CHX counter, LmPK inh, Shiga inhibitor, NS1 function inh)
Cc1ccccc1-c1cncnc1NC1CCNCC1	none (no result: CHX counter, LmPK inh, Shiga inhibitor, NS1 function inh)
CCOc1ccc(NC(=S)NNC(=O)c2ccc(Br)cc2)cc1	none (no result: NS1 function inh)
O=C(Cc1ccccc1)N/N=C/C=C/c1ccccc1[N+](=O)[O-]	CHX counter 16
Cc1ccccc1CNC(=O)c1ccc2ccccc2n1	none
